# Screens from PubChem BioAssay.
# Sampled rows, rich in hits. Any-hit rate of the full collection: about 7.9%.
# HCMV inh: human cytomegalovirus inhibition. HFF cells, HCMV-luciferase reporter, 72 h; stronger effect = lower value. activity change, negative = inhibition, % at 57.5 µM. actives 4.5% (n = 410,000). AID 1259415; in the data active = activity change below about -60%; inconclusive = no clear call, values can overlap the other calls; inactive = above about -39%
#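 Steps: HFFs plated, 16 h 37C; compounds added; HCMV-luciferase added to MOI 1 PFU/cell; 72 h 37C; OneGlo reagent, 5 min room temperature; luminescence read, normalized to controls.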
# FMDV antiviral: blocks foot and mouth disease virus | FMDV antiviral cell-based qHTS | Potency, µM (series often up to 57.9 µM), for inactives: top-dose activity change, negative = inhibition, most hits filed as inhibitors | actives 1.2% (n = 410,000) | AID 1159524; calls by dose curve; tested in HEK293T cells; note: read-out not given here; potency is the fitted concentration of half-maximal effect; nearly all actives have a fitted effect of over 45% in size
# MARV entry inh: Marburg virus entry inhibition. Marburg virus pseudotyped entry inhibition, cell reporter. Potency, µM (highest dose often 37.8 µM), for the others: at the highest dose activity change, negative = inhibition, hits mostly inhibitors. actives 1.8% (n = 300,000); calls by dose curve; tested in HEK293 cells; note: potency is the fitted concentration of half-maximal effect
# LASV entry inh: blocks Lassa virus binding to or entry into cells | actives 1.2% (n = 300,000) | AID 540256 | Lassa virus pseudotype entry inhibition, cell reporter | Potency, µM (top dose mostly 37.9 µM), without a hit: top-dose activity change, negative = inhibition, usual class: inhibitors; calls by dose curve; tested in HEK293 cells; note: potency is the fitted concentration of half-maximal effect; nearly all actives have a fitted effect of over 50% in size
# HCV inhibitor: HCV inhibition; Huh7.5.1 HCVcc-Cre infection, luciferase reporter, 44 h; Potency, µM (titrated, usually from 41.8 µM), without a hit: at the top dose activity change, negative = inhibition, usual class: inhibitors; actives 3.4% (n = 340,000); AID 651820; active = well fitted inhibition curve with a large enough effect; inconclusive = small, poorly fitted or top-dose-only effect, or another doubt; inactive = no such curve, though single readings can be large or run the other way; note: potency is the fitted concentration of half-maximal effect
#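 Whole-lifecycle infectious HCVcc-Cre system; cells 1,000/well, compound then virus (~0.5 moi) added 4 h after plating, 44 h culture. Luciferase read 15 sec following 15 min substrate incubation, room temp.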
# An asterisk follows results filed as active; ? = inconclusive; · = no result shown; ! = a repeat was not active; [ ] = dose if it differs, or a comment. % is set by controls: 0 for no effect and ±100 for the full control effect.
SMILES,HCMV inh,FMDV antiviral,MARV entry inh,LASV entry inh,HCV inhibitor
COc1ccc(N(CCCN2C(=O)c3cccc4cccc(c34)C2=O)C(=O)c2cccc(OC)c2)cc1,-12,-7%,?,?,11µM*
O=[N+]([O-])c1c(NCCCO)cc(SCc2ccco2)c2nonc12,50,0%,2%,0%,?
COc1ccc2nc(-c3cccc(N)c3)[nH]c2c1,40,0%,10µM*,11µM*,-16%
CC1CCN(S(=O)(=O)c2cccc(C(=O)N(Cc3ccccc3)c3ccccn3)c2)CC1,-66*,8%,?,?,-13%
COc1cccc(Cn2c(=O)ccc3ccccc32)c1,-81*,22%,·,·,-1%
O=C(NCCc1ccc(F)cc1)c1coc(=O)c(Br)c1,-78*,35µM*,·,·,7%
COCCN1C(=O)C(CC(=O)Nc2ccc(C(=O)O)cc2)SC1=Nc1ccccc1 (stereo not drawn),-17,-4%,4%,0%,7%
CN(C)c1ccc(CNC(=O)CCCN2C(=O)c3cccnc3Oc3ccc(Cl)cc32)cc1,0,-9%,·,-13%[46.1 µM],·
COc1ccc(-c2csc(N)n2)cc1,-7,41%,?,-21%,?
O=C(Cc1cn2ccsc2n1)OCc1ccccc1,8,15%,7.1µM*,5µM*,8%
O=C(CSc1nccn1-c1cccc(Cl)c1)Nc1ccc2c(c1)OCO2,-38,6%,·,13%[46.1 µM],·
COc1ccc(CCn2c(=O)[nH]c3cc(C(=O)N4CCN(c5ccccc5)CC4)ccc3c2=O)cc1OC,-20,16µM*,?,-11%,?
Cc1cccc(N(C)C(=O)Cn2c(=O)oc3cc(S(=O)(=O)N4CCCCC4)ccc32)c1,7,-9%,-2%[46.1 µM],·,·
Cc1ccc(/C=C/c2nc3ccccc3[nH]2)cc1,-91*,8.9µM*,·,2.2µM*,·
Cn1cnc([N+](=O)[O-])c1Sc1nc(N)nc2c1ncn2C1OC(CO)C(O)C1O (stereo not drawn),-76*,?,?,2.8µM*,-25%
COC1=CC(=O)C=C(OC)C1=O,52,28µM*!,·,·,-94%
COc1ccc(/C(C)=N/NC(=S)NCc2ccco2)cc1,-6,-11%,-11%,2.1µM*,-6%
Cc1ccc(S(=O)(=O)N2CCOCC2)cc1NC(=O)CSc1nnc2cc(C)c3ccccc3n12,-63*,?,?,?,?
Cc1oc(-c2ccccc2NC(=O)c2ccccc2)nc1CNC(=O)c1c(-c2ccccc2)noc1C,·,3%,·,·,·
Cc1cc(C)c(S(=O)(=O)/N=C2\C=C(NS(=O)(=O)c3ccccc3)C(=O)c3ccccc32)c(C)c1,55,49%,?,23%[46.1 µM],9%
Nc1ncnc2nn(C3OC(CO)C(O)C3O)nc12 (stereo not drawn),-14,-24%,·,·,·
CCC(C(=O)Nc1cccc(Cl)c1C)n1nc(C)c2sc3ccccc3c2c1=O (stereo not drawn),-10,-5%,-10%[46.1 µM],6%[46.1 µM],·
COc1ccc(S(=O)(=O)N(C)c2ccc(C(=O)NC3CCCC3)cc2)cc1,33,-18%,?,?,-27%
COc1ccc(NC(=O)Cn2nnc(-c3nc(-c4ccncc4)no3)c2N)cc1OC,13,-8%,·,-2%[46.1 µM],·
Cc1ccnc(N2C(=O)c3cccc4c([N+](=O)[O-])ccc(c34)C2=O)c1,58,?,21µM*,?,11µM*
SMILES,HCMV inh,FMDV antiviral,MARV entry inh,LASV entry inh,HCV inhibitor
O=S(=O)(Nc1ccc(Cc2ccncc2)cc1)c1ccc(Cl)cc1,-65*,-29%,?,?,11µM*
CC1CCc2c(sc(NC(=O)c3ccco3)c2C(=O)O)C1 (stereo not drawn),43,-1%,3.5µM*,?,?
Cc1ccc2c(c1)NC(=O)C(CC(=O)Nc1ccccc1Cl)O2 (stereo not drawn),-9,0%,-1%[46.1 µM],·,·
Cc1ccccc1OCC(O)CN (stereo not drawn),-21,9%,19%,5%,18%
COc1ccc(Nc2sc(C(=O)c3ccccc3)c(N)c2C(=O)Nc2cc(C)ccc2C)c(OC)c1,-74*,-9%,·,-10%[46.1 µM],·
COCCN(C(=O)COC(=O)/C=C/c1ccco1)c1c(N)n(Cc2ccccc2)c(=O)[nH]c1=O,12,-19%,0%,-5%,1%
COc1ccc(C(O)(CC(C)C)C(CN2CCOCC2)c2ccccc2)cc1 (stereo not drawn),-83*,?,?,-16%[46.1 µM],-6%
O=C(NCCc1ccc(Cl)cc1)c1cc(-c2ccccc2)n[nH]1,-21,-7%,·,-11%[46.1 µM],·
COc1ccccc1CNc1ccc(N2CCCCC2)cc1,·,·,5.2µM*,?,31%
Nc1nc(Nc2cccc(Cl)c2)nc(NCc2ccco2)c1[N+](=O)[O-],40,?,5.6µM*,?,?
Cc1cccc(CSc2ccc3nnc(CCNS(=O)(=O)c4ccccc4)n3n2)c1,-8,9%,·,-13%[46.1 µM],·
Cc1ccc(C)c(N2CCN(C(=O)Nc3cn(CC(C)C)c(=O)c4ccccc34)CC2)c1,1,-1%,·,-12%[46.1 µM],·
FC(F)(F)c1cc(-c2cnc3ccc(NCc4ccco4)nn23)cc(C(F)(F)F)c1,-10,·,·,·,·
O=C(CCCN1C(=O)/C(=C/c2ccc(F)cc2)SC1=S)NCCCn1ccnc1,-67*,15%,-1%[46.1 µM],-16%[46.1 µM],-3%
CC1CCN(S(=O)(=O)c2cc(C(=O)NC3(C)CCS(=O)(=O)C3)ccc2Br)CC1 (stereo not drawn),-61*,-23%,·,·,-1%
CC(C)Oc1ccc(C(=O)Nc2cccc(S(=O)(=O)N3CCCC3)c2)cc1,?,-6%,?,?,2.8µM*
CCN(c1cccc(C)c1)S(=O)(=O)c1nnc(NC(=O)c2cccs2)s1,12,37%,·,10µM*,·
C/C(=N\Nc1ccc(F)cc1F)c1ccc(Br)s1,-70*,6%,1%[46.1 µM],5%[46.1 µM],?
COc1ccc(Cc2c(-c3ccc(OC)c(OC)c3)nc3c(C)cc(Br)cn23)c(C)c1,-61*,?,·,·,·
CCN(CC)S(=O)(=O)c1cccc(-c2nnc(SCC(=O)c3cc(C)n(C4CC4)c3C)o2)c1,-34,-12%,?,?,-12%
COc1ccc(C(=O)Nc2cccc(/C(C)=N\NC(=O)c3ccoc3C)c2)cc1OC,106,-1%,16%[46.1 µM],?,?
CCCSCCCNC(=O)C1CCN(c2nn3cc(-c4ccc(F)cc4)nc3s2)CC1,0,6%,·,16%[46.1 µM],·
CCCCn1c(O)c(C(CC)=NCc2cc(OC)cc(OC)c2)c(=O)[nH]c1=O,-8,?,-2%,?,13µM*
CN1c2ccccc2[C@@]2(O)C(=O)[C@@]1(C)[C@@H]1CCC=C[C@H]12,·,·,10%[14.2 µM],?,·
COc1cc(/C=N/NC(=O)c2cccnc2)ccc1OS(=O)(=O)c1ccc(C)cc1,-38,2%,-18%,1%,-1%
COc1ccccc1CCn1cnc(Cc2cccc(F)c2)c1C(C)C,?,22µM*,·,·,·
Cc1cc2nc(-c3ccc(SCC(=O)Nc4ccc(S(=O)(=O)N5CCCC5)cc4)nc3)[nH]c2cc1C,6,0%,12µM*,?,?
